# Laboratory results: PubChem BioAssay AID1259341 (Broad Institute, 2017)
# Activity calls are given as the source filed them.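 Rule for the calls: active = activity change under -35% in any replicate well, with more than 20 beads read in that well; inactive = the rest.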
# Target: Caspase recruitment domain-containing protein 9 (Homo sapiens) + E3 ubiquitin-protein ligase TRIM62 (Homo sapiens) (UniProt Q9H257+Q9BVG3)
# Assay: disruptors of CARD9-TRIM62 binding, primary screen, cell lysate, HEK293FT lysates, Luminex bead ELISA (AID 1259341);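 note: PE anti-Flag signal of Flag-CARD9 captured by myc-TRIM62 beads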
# Details: PE fluorescence, stronger effect = lower value, concentration not given here
# Caspase recruitment domain-containing protein 9 (Homo sapiens) + E3 ubiquitin-protein ligase TRIM62 (Homo sapiens), sequence (Q9BVG3 whole entry, looked up, the tested form may be a part): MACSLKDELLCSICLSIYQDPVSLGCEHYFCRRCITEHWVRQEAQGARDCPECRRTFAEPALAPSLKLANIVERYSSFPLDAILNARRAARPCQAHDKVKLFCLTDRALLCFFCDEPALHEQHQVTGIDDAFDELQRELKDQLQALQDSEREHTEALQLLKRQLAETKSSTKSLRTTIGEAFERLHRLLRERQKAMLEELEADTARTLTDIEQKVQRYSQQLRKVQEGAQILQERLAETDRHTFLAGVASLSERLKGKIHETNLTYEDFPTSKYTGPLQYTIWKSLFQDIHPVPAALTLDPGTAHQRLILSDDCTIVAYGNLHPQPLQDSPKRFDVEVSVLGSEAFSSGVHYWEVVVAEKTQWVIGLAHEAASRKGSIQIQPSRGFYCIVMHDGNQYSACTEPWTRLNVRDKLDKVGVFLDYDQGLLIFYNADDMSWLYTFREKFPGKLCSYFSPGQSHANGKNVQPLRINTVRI
# Caspase recruitment domain-containing protein 9 (Homo sapiens) + E3 ubiquitin-protein ligase TRIM62 (Homo sapiens), sequence (Q9H257 whole entry, looked up, the tested form may be a part): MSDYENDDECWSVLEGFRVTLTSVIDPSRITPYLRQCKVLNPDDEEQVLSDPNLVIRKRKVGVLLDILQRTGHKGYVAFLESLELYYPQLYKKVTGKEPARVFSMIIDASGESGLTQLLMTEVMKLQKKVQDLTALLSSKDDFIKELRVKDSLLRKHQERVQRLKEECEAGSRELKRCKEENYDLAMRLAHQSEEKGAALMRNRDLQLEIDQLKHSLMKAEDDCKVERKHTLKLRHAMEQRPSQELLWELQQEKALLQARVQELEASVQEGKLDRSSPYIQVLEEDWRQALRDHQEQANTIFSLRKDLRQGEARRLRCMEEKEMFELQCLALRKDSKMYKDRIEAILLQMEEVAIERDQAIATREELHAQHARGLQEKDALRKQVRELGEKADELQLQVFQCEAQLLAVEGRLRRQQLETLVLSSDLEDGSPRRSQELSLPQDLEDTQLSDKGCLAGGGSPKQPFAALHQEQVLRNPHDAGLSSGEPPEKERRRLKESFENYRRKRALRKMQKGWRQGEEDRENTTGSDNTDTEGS
row,SMILES,"activity change, negative = inhibition"
1,CCCc1cc(C(=O)N2CC[C@H]3CNC[C@H]32)n(C)n1,-0.754% (inactive)
2,CCc1oc2ccccc2c1C(=O)CCN1CCCCC1,2.4% (inactive)
3,C[C@H](CO)N1C[C@H](C)[C@@H](CN(C)CC2CCCCC2)OCCCC[C@H](C)Oc2ccc(NS(=O)(=O)c3cccs3)cc2C1=O,9.64% (inactive)
4,O=C(Nc1nc(-c2ccccn2)cs1)c1cccc(-n2cnnn2)c1,199% (inactive)
5,COCC(=O)n1nc(-c2ccco2)nc1NCc1cccs1,-2.31% (inactive)
6,CCC12CCCN3CCc4c(n(c5ccccc45)C(O)(C(=O)OC)C1)C32 (stereo unspecified),-2.25% (inactive)
7,O=C(Nc1nc(-c2ccco2)c(-c2ccco2)s1)C1CCC1,-9.96% (inactive)
8,Cc1ccccc1C(=O)Nc1cnc(N2CCC(C(N)=O)(N3CCCCC3)CC2)c(C(=O)O)c1,-48.4% (active)
9,c1ccc(-c2nc(-c3ccco3)n3ccccc23)cc1,-5.09% (inactive)
10,O=C(COC(=O)c1cc(-c2ccco2)nc2ccccc12)NCc1ccc2c(c1)OCO2,3.18% (inactive)
11,O=C(Nc1cccc2nsnc12)c1ccc(-c2cccc(Cl)c2)o1,11.7% (inactive)
12,CCOC(=O)c1[nH]c(Cc2[nH]c(C(=O)OCC)c(C)c2C)c(C)c1C,-0.0423% (inactive)
13,O=C(NCc1ccco1)c1c2c(nc3ccccc13)CCC2,-3.42% (inactive)
14,C(=N\n1cnnc1SCc1ccccc1)/c1ccco1,4.53% (inactive)
15,CN(Cc1ccco1)S(=O)(=O)c1nnc(NC(=O)c2ccccc2)s1,13.7% (inactive)
16,Cc1ccc(N2C(=O)c3ccccc3C2C(=O)c2ccc(O)cc2O)cc1 (stereo unspecified),12.1% (inactive)
17,Cc1sc2ncnc(SCc3ccco3)c2c1C,-1.85% (inactive)
18,O=C(NCC1CCCO1)c1cc(-c2ccco2)nc2ccccc12 (stereo unspecified),-3.93% (inactive)

row,SMILES,"activity change, negative = inhibition"
1,Cc1cncc(-c2ccc(S(N)(=O)=O)cc2F)c1,-3.94% (inactive)
2,O=C1CS/C(=N\N=C\c2ccco2)N1c1ccccc1,-3.42% (inactive)
3,CC(=O)c1cccc(OCC(=O)N(C)CC(=O)NCc2ccco2)c1,-22.5% (inactive)
4,C[C@H](CO)N1C[C@H](C)[C@H](CN(C)C(=O)C2CCCCC2)OCCCC[C@H](C)Oc2ccc(NS(=O)(=O)c3cccs3)cc2C1=O,6.16% (inactive)
5,O=C(NCc1ccco1)C1CCCN(S(=O)(=O)c2cccc3nonc23)C1 (stereo unspecified),0.63% (inactive)
6,CCNc1ncc(C(=O)NCCc2nc3c(s2)CCCC3)cn1,-3.32% (inactive)
7,C=CCNc1ncnc2c1CCN(C(=O)c1ccc(CSC)o1)CC2,2.9% (inactive)
8,Cn1nnnc1SCCNCc1ccc(-c2cccc(C(F)(F)F)c2)o1,-0.39% (inactive)
9,Cc1ccc(-c2cc(C(=O)Nc3ccccn3)c3ccccc3n2)o1,-4.7% (inactive)
10,O=C(Nc1nncs1)c1cc(-c2ccco2)nc2ccccc12,-5.26% (inactive)
11,Cn1ncc2c(NNC(=O)c3cc(O)cc(O)c3)ncnc21,1.25% (inactive)
12,CCOC(=O)c1ccc(-c2ccc(C3CC(=O)Nc4cc5c(cc43)OCCO5)o2)cc1 (stereo unspecified),-0.752% (inactive)
13,O=C(O)CCc1ccc(-c2cccs2)n1NC(=O)c1ccco1,1.63% (inactive)
14,O=C(O)c1ccccc1SC1CC(=O)N(Cc2ccccc2)C1=O (stereo unspecified),6.92% (inactive)
15,O=C(NCc1ccco1)c1ccc(S(=O)(=O)N2CCOCC2)cc1,19.9% (inactive)
16,Cc1ccc(C2CC(=O)C3=C(C2)Nc2ccccc2NC3c2cccnc2)cc1 (stereo unspecified),-0.28% (inactive)
17,O=C(Cn1cncc1-c1ccc([N+](=O)[O-])cc1)Nc1ccccc1F,4.4% (inactive)
18,O=C(COC(=O)c1ccccc1Oc1ccccc1)NCc1ccco1,3.86% (inactive)
